rCAG RNA binder = binders of r(CAG) RNA repeats, primary screen, biochemical, fluorescence | r(CAG) RNA repeat, TO-PRO-1 dye displacement fluorescence | inhibition, % at 3 µM | hit rate 1.3% among 370,000 | AID 651821, 2012;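 active means inhibition above the plate cutoff, the mean of all test compounds on that plate plus 3 SD, cut at about 35% in these data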;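 further: 0% = DMSO alone and 100% = 100 µM mitoxantrone as full dye displacement; higher means more dye released from RNA so lower well fluorescence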
UHRF1 MBD2 ctr = UHRF1 methylated DNA binding inhibitors, primary screen, counter-screen for MBD2 inhibitor project, biochemical, TR-FRET, human UHRF1, single concentration | hit rate 0.75% among 370,000 | inhibition, % at 4.4 µM | E3 ubiquitin-protein ligase UHRF1 (Homo sapiens), Q96T88 | UHRF1 binding to methylated oligo; in the data active means inhibition above about 21%;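 further: UHRF1 SRA domain binding a hemimethylated CpG hairpin DNA probe; 0% = median of test compound wells and 100% = reference inhibitor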
DNMT1 inh = human DNMT1 methyltransferase inhibitors, primary screen, biochemical, molecular beacon, fluorescence, HinP1I cleavage, uHTS; DNA (cytosine-5)-methyltransferase 1 (Homo sapiens), P26358; inhibition (reported as % activation of signal), % at 10 µM; hit rate 0.83% among 360,000; AID 588458, 2011; in the data active means inhibition above about 50%
PG9 Ab binder = binders of HIV-1 gp120 antibody PG9, primary screen, biochemical, TR-FRET | HIV-1 gp120 / PG9 antibody interaction | AID 624416, 2012 | inhibition, % at 6.7 µM | TR-FRET gp120-PG9 antibody binding | hit rate 0.43% among 360,000; in the data active means inhibition above about 8.5%
MBD2 inh = inhibitors of MBD2 binding to methylated DNA, primary screen, biochemical, TR-FRET, DNA-binding domain, human | inhibition, % at 4.4 µM | Methyl-CpG-binding domain protein 2 (Homo sapiens), Q9UBB5 | MBD2 binding to methylated oligonucleotide | AID 686964, 2013 | hit rate 0.31% among 370,000; in the data active means inhibition above about 13%
LEDGF integ inh = blockers of LEDGF/p75-dependent integrase strand transfer – biochemical, TR-FRET, high throughput, primary screen; HIV-1 integrase (with human LEDGF/p75); TR-FRET IN-LEDGF/p75 DNA integration, Eu/Cy5; inhibition, % at 3.7 µM; hit rate 0.64% among 370,000; AID 743269, 2014;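 active means inhibition above the screen-wide mean plus 3 SD, cut at about 13% in these data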;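 further: signal is the Cy5 over europium emission ratio at 671 and 618 nm; 0% = plate median of compound wells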
IN multimer act = HIV-1 IN multimer formation enhancers, counter-screen for LEDGF/p75 integration inhibitor project, biochemical, TR-FRET. shares compounds with LEDGF integ inh. TR-FRET HIV-1 integrase multimerization. activation, % at 7.7 µM. hit rate 17% among 2,000. AID 1053131, 2014; in the data active means activation above about 8.9%
TR-FRET interf = TR-FRET optical interference artefacts, confirmation, artefact control for LEDGF/p75-dependent integration inhibitor project, biochemical, HIV-1 IN multimerization | shares compounds with LEDGF integ inh | TR-FRET optical interference counterscreen | inhibition, % at 7.7 µM | 2,000 tested, under 10 active;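 active means inhibition above the mean over all tested compounds plus 3 SD, which no compound reached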;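 further: 0% = integrase with antibodies and DMSO and 100% = antibodies without integrase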
LEDGF integ conf = inhibitors of HIV-1 IN-LEDGF/p75 DNA integration, confirmation, biochemical, TR-FRET | shares compounds with LEDGF integ inh | TR-FRET LEDGF/p75-dependent HIV-1 integration | inhibition, % at 3.7 µM | hit rate 36% among 2,000 | AID 1053136, 2014; in the data active means inhibition above about 14%
Active calls of the source: *; x = no result given; ! = not active in a repeat. Shown are actives, neighbours in structure and some others; about 3.5% of the full set was active somewhere.

SMILES | rCAG RNA binder | UHRF1 MBD2 ctr | DNMT1 inh | PG9 Ab binder | MBD2 inh | LEDGF integ inh | IN multimer act | TR-FRET interf | LEDGF integ conf
CN1Cc2ccccc2-n2nncc2C1 | -2.0 | -0.3 | 6.5 | 1.5 | -2.1 | -0.8 | x | x | x
O=C(Nc1ccc(Br)cc1)c1nn(C23CC4CC(CC(C4)C2)C3)cc1Br | 3.3 | -2.3 | 3.3 | 1.9 | 3.1 | 0.6 | x | x | x
Cc1cccc(NC(=S)N2CC3CC(C2)c2cccc(=O)n2C3)c1C (stereo unspecified) | 2.1 | 2.0 | 0.9 | -1.1 | 1.0 | 0.6 | x | x | x
CN1C(=O)C(C2CCCCC2)C(=O)N(C)C1=O | 2.2 | 0.2 | 3.9 | 1.3 | 1.4 | 54.7* | 0.9 | -4.3 | -1.1
COC1CC2C=C(C)C=CC=CC(=O)NC(c3ccccc3)CC=CCCC(O)CC(=O)C2=C1O (stereo unspecified) | 25.2 | 19.0 | 40.9 | -2.1 | 4.7 | 22.4* | 4.7 | -23.6 | 49.8*
O=c1cc(C2CCNCC2)[nH][nH]1 | 3.9 | 13.2 | -16.8 | -0.6 | 7.2 | 19.3* | -2.5 | 9.1 | -6.1
O=C(c1cccc([N+](=O)[O-])c1)C12CN3CN(CN(C3)C1)C2 | 1.2 | -1.9 | 2.4 | 2.2 | -1.2 | -1.9 | x | x | x
CC[C@@H](CO)NC(=O)[C@@H]1C=C2c3cccc4c3c(cn4C)C[C@H]2N(C)C1 | 3.4 | 17.0 | 15.9 | -11.4 | 4.6 | 24.6*! | 2.0 | -7.3 | 13.9*

Screens from PubChem.
